# This excerpt belongs to a sample that is enriched for hits.
# Pf Dd2 inh: Plasmodium falciparum Dd2 growth inhibition | Potency, µM (titrated, usually from 28.9 µM), for the others: top-dose activity, negative = inhibition, usual class: inhibitors | 120,000 compounds, 4.3% hits | P. falciparum Dd2 growth, SYBR Green, 72 h | AID 1347417; active means well fitted inhibition curve with a large enough effect;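 further: plate controls were DMSO vehicle for no effect and reference drug for full effect; nearly all actives have a fitted effect of over 65% in size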
#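 Infected erythrocytes (Dd2, 0.3% parasitemia, 2.5% hematocrit final) are added to compound in RPMI-1640/Albumax II medium, grown 72 h at 37C in low oxygen, then lysed with saponin/Triton-X containing SYBR Green and read by fluorescence.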
# * hit, by the source's call; i = inactive; [ ] = another dose, or the depositor's remark. Potency means the concentration at half of the fitted maximal effect.
SMILES,Pf Dd2 inh
COc1ccc(NC(=O)C2CC(=O)N(c3n[nH]c4cccc(F)c34)C2)c(OC)c1 (configuration not stated),-17%
CCc1cn[nH]c1C1CCCN(C(=O)c2oc3cc(C)ccc3c2C)C1 (configuration not stated),1%
CCCC1(CO)CCCN(C(=O)CCn2ccc(=O)[nH]c2=O)C1 (configuration not stated),-19%
CCCNC(=O)N1CCC(c2noc(COc3ccc(F)cc3)n2)C1 (configuration not stated),-29%
CCc1nc2c(c(-c3ccc(OC)cc3)n1)CCN(C(=O)c1ccccc1OC)CC2,-10%
CC1=NOC2(CCN(Cc3ccc(N(C)C)cc3)CC2)C1,10µM*
COCCN1C(=O)CS(=O)(=O)C12CCN(C(=O)C1CC1)CC2,7%
Cc1nn(-c2ccccc2)c(C)c1[C@@H]1C=C[C@@H](NCc2cccc(C#N)c2)C1,i
CC(=O)Nc1ccc(NC(=O)c2ccc3c(c2)CCN3S(=O)(=O)c2ccc(C)cc2)cc1,19%
COc1ccc(-c2nc(C3CC3)nc3c2CCN(CC2CCCCC2)CC3)cc1,i
CCc1ccccc1NC(=O)Nc1cccc(-c2ccc(N3CCOCC3)nn2)c1,-24%
O=C(O)C1=NOC2CN(Cc3ccc(Cl)cc3)CC12 (configuration not stated),21%
C[C@@]1(O)CCN(C(=O)C2(c3ccccc3)CC2)C[C@@H]1Cc1ccccc1,-20%
COCc1nc(C2CCCN(C(=O)c3nccn3C)C2)no1 (configuration not stated),9%
CN(C)[C@@H]1CNCC[C@@H]1CO,27%
CCCn1cc(S(=O)(=O)c2cc(C)ccc2C)c(=O)c2cc(F)c(N3CCOCC3)cc21,47%
O=C(c1ccccc1)N1CCn2c(nn(-c3ccncc3)c2=O)C1,9%[44.1 µM]
COc1ccc(C(=O)N2CCCC(c3nc(-c4cccnc4)no3)CCNC(=O)CC2)cc1 (configuration not stated),-27%
COc1ccc(CNC(=O)C[C@@H]2CCNC[C@@H]2Cc2cc(CC3CCCCC3)on2)cc1,11µM*
FC(F)(F)c1ccc(CN2CC[C@H](c3nnc(-c4ccccc4)o3)C2)cc1,i
CCN1c2cc(C(=O)Nc3cccc(C(F)(F)F)c3)ccc2C(=O)N2CCCC21 (configuration not stated),158%
Cc1cccc(-c2nc3cnccn3c2NCCC(=O)NCc2ccc(F)c(Cl)c2)c1,i
COC(=O)c1ccc(OCC2c3cc(OC)c(OC)cc3CCN2C(=O)Cc2ccc(OC)c(OC)c2)cc1 (configuration not stated),11µM*
CN(Cc1ccc(-n2cccn2)cc1)Cc1nc(Cc2cccc(F)c2)no1,5%
CCn1nc(C)c(CCN(C)C(=O)Cn2nc3n(c2=O)CCC(N)CC3)c1C (configuration not stated),i
SMILES,Pf Dd2 inh
O=C(Cc1ccccc1)NCC(=O)N1CCCCCCNC(=O)CC1c1ccccc1 (configuration not stated),i
COc1ccc(C(=O)Nc2ccc(-c3noc([C@@H]4CCCN4Cc4ccco4)n3)cn2)cc1,-1%
CCC(=O)NCC1c2cc(OC)c(OC)cc2CCN1C(=O)Nc1cccc(C)c1 (configuration not stated),i
COc1ccc(C(CNC(=O)c2oc3ccccc3c2C)N2CCCCC2)cc1 (configuration not stated),24%
O=c1n(-c2ccc(F)cc2F)nc2n1CCN(CC1CC1)C2,-1%[44.1 µM]
Cc1c(C(=O)OC2CCCCC2)[nH]c2c1C(=O)CC(c1ccccc1)C2 (configuration not stated),-16%
O=C(Cn1cccc1-c1nc(-c2ccccc2)no1)N1CCN(c2ccccc2F)CC1,7.9µM*
COc1ccc(OCc2nc3c(n2Cc2ccccc2)C(=O)N(CC2CC2)CCN3)cc1OC,-12%
CC[C@H]1CN(S(=O)(=O)c2c(C)noc2C)CC[C@H]1CC(=O)Nc1ccccc1,0%[44.1 µM]
CC(C)C(=O)N1CCC2(CC1)N(c1ccccc1)C(=O)CS2(=O)=O,-26%
Clc1ccc(-c2noc3ncnc(NC4CCCCC4)c23)cc1,-19%
Cc1cccc2c1N(Cc1ccccc1OCCC(C)C)C(=O)C2=O,10µM*
CCc1ccc(Nc2ncnc3c2cnn3-c2cc(Cl)ccc2C)cc1,10µM*
COc1ccc(NC(=O)C2CCN(C(=O)c3ncn4c3COC(c3ccccc3)C4)CC2)cc1 (configuration not stated),i
O=C(Cc1ccccc1)N1CCC2(CC1)CN(c1ccncn1)CC2CO (configuration not stated),i
CC(C)N1C(=O)C2(CCCC2)C1C(=O)NCCCN1CCN(c2ccccc2)CC1 (configuration not stated),-12%
O=[N+]([O-])c1cccc(-c2noc([C@@H]3Cc4nc[nH]c4CN3Cc3ccc(F)cc3)n2)c1,10µM*
CCCC(=O)N1Cc2ccccc2CC2(CCN(Cc3ccncc3)C2)C1 (configuration not stated),11µM*
Cc1ccc(C)c(N2CCN(c3nc4ccc(C(=O)c5ccccc5)cc4n4cnnc34)CC2)c1,-11%
CCOC(=O)C1=C(C)N=C2SC=C(CC(=O)NCc3ccco3)N2C1c1ccccc1F (configuration not stated),-18%
O=C(Nc1cccc(C(F)(F)F)c1)O[C@@H]1CO[C@H]2[C@@H]1OC[C@@H]2n1cc(-c2ccccn2)nn1,10µM*
COc1ccc(-c2csc3ncnc(Nc4cccc(F)c4)c23)cc1,47%
COCCN1C(=O)[C@H]2CN(Cc3cccc(C)c3)C[C@H]2C1=O,-24%
Cc1ccc(C(C)C)c(OCC(=O)Nc2cc(-c3nc4ccccc4[nH]3)ccc2C)c1,6.3µM*
CC(C)CNC(=O)C1CCc2ncc(-c3ccsc3)n2C1 (configuration not stated),i
SMILES,Pf Dd2 inh
CCc1ccc(C(=O)c2cn(CC(=O)Nc3cc(OC)ccc3OC)c3ccc(C)cc3c2=O)cc1,10µM*
COc1ccc(C(=O)NCCn2ccn3nc(-c4cc(C)ccc4C)cc3c2=O)cc1,-19%
CCn1cc(S(=O)(=O)c2cc(C)cc(C)c2)c(=O)c2cc(F)c(N3CCC(C)CC3)cc21,i
COCCNC(=O)C1COC2(CCN(C(=O)c3cccs3)CC2)N1C(=O)c1ccccc1 (configuration not stated),21%
CCc1ccc(-c2nn(CC(=O)Nc3ccccc3)c3c2cnc2ccc(F)cc23)cc1,10%
CC(C)NC(=O)N1CCC2(CC1)CN(C(=O)c1ccnc(N)c1)Cc1ccccc1O2,7%
CC(C)CCNC(=O)c1cnc2n1CCN(Cc1ccccc1Cl)CC2,i
CC(C)Cc1cnc(C2CCCN(C(=O)OC(C)(C)C)C2)[nH]1 (configuration not stated),7.1µM*
O=C(NC1CCN(c2cc(C(F)(F)F)ncn2)CC1)c1ccc(F)cc1Cl,-14%
COc1ccc(C(=O)N2C[C@@H]3OCC(=O)N(Cc4ccccc4)[C@@H]3C2)cc1,13%[44.1 µM]
O=C(Nc1nccs1)c1ccc2c(c1)OCCN(CCC(F)(F)F)C2,-7%[44.1 µM]
COc1cccc(-c2cc(C3CCN(C(=O)c4ccc(Cl)cc4)CC3)[nH]n2)c1,-22%
CN1CCCC(CNc2ncc(C(C)(C)C(=O)O)c(N3CCOCC3)n2)C1 (configuration not stated),-9%
CCC(=O)N1CCc2cc(Br)cc(S(=O)(=O)NCCc3cccc(C)c3)c21,-17%
CCCCOC(=O)c1ccc(Nc2nnc(-n3nc(C)cc3C)c3ccccc23)cc1,-10%

# Source: PubChem BioAssay (National Center for Advancing Translational Sciences (NCATS))
